Data reported in PubChem BioAssay AID504329 (Southern Research Specialized Biocontainment Screening …, 2011).
The whole screen tested about 340,000 compounds, of which about 1,000 (0.29%) were called active. No stated cut-off is given here; in the data, inconclusive means inhibition above about 27% without an active follow-up result; inactive means below that. Not all results are given here. Measured potencies and affinities stand elsewhere.

experiment: NS1A inhibition, H1N1 influenza, cell based functional assay (AID 504329); settings: percent inhibition, at 12.5 µM, active compounds read high

Row | Compound | inhibition
1 | NNC(=O)c1sccc1OCc1ccc(Cl)cc1 | 0.97% (inactive)
2 | Cc1noc(C)c1S(=O)(=O)Nc1ccccc1N1CCOCC1 | 0.87% (inactive)
3 | O=C(CCNC(=O)c1ccc([N+](=O)[O-])cc1)Nc1nc2ccccc2[nH]1 | -0.35% (inactive)
4 | O=[N+]([O-])c1ccc(N=Nc2ccc(O)cc2O)cc1 | -9.68% (inactive)
5 | O=S(=O)(Nc1ccc(N=Nc2ccc(O)c3ccccc23)cc1)c1ccccc1 | 5.24% (inactive)
6 | O=C1ON=C(c2ccccc2)/C1=C/c1ccc(-c2ccccc2[N+](=O)[O-])o1 | -1.51% (inactive)
7 | COc1ccc(-c2ccc(/C=C3\C(=O)N(c4ccccc4)N=C3c3ccccc3)o2)c([N+](=O)[O-])c1 | 10.3% (inactive)
8 | CC(C)Cc1nnc(NC(=O)CCC(=O)NCc2ccccc2Cl)s1 | -2.08% (inactive)
9 | CC(=O)Nc1ccc2nc(NC(=O)COc3ccccc3Cl)sc2c1 | -0.9% (inactive)
10 | COc1ccc(C(=O)Nc2ccc(N3CCN(C)CC3)cc2)cc1 | 1.09% (inactive)
11 | CN1CCN(c2ccc(NC(=O)Oc3ccccc3)cc2)CC1 | 17.8% (inactive)
12 | CC(C)Oc1cccc(C(=O)Nc2ccc(N3CCN(C)CC3)cc2)c1 | -2.02% (inactive)
13 | C=CC(=O)Nc1cccc(Oc2ccnc3[nH]ccc23)c1 | 19.9% (inactive)
14 | Cc1ccc(S(=O)(=O)N2CCN(C(=O)COC(=O)/C=C/c3ccccc3[N+](=O)[O-])CC2)c(C)c1 | 0.45% (inactive)
15 | CC(NCC(=O)Nc1ccccc1C(=O)NC1CC1)c1cccs1 (configuration not stated) | -16.2% (inactive)
16 | CCOC(=O)c1c(NC(=O)c2ccccc2)sc2c1CCc1ccccc1-2 | -10.9% (inactive)
17 | COc1ccc(OC)c2c1C(=O)C(Cl)=C(Cl)C2=O | 24.7% (inactive)
18 | COc1ccc2noc3c2c1C(=O)c1ccccc1-3 | 7.47% (inactive)
19 | COCCN1C(=O)N[C@@H](c2ccccc2)[C@H](C(=O)OC)[C@H]1C | -12.7% (inactive)
20 | CC1(C)Oc2ccc3ccc(=O)oc3c2C(/C=N/O)=C1Cl | -10.3% (inactive)
21 | CC1(C)Oc2ccc3ccc(=O)oc3c2/C(=C/NNC(N)=O)C1=O | -7.94% (inactive)

Row | Compound | inhibition
22 | Cc1ccc(NC(=O)NNC(=O)CN2C(=O)COc3ccccc32)cc1 | -2.65% (inactive)
23 | Cc1cccc(OC(=O)c2cccnc2)c1C | -8.58% (inactive)
24 | CC(C)c1nnc(NC(=O)C2CCCN(C(=O)Nc3ccc(F)cc3)C2)s1 (configuration not stated) | -2.41% (inactive)
25 | CCOC(=O)C1CCN(C(=O)C2CCC(=O)N(Cc3cccc(C(F)(F)F)c3)C2)CC1 (configuration not stated) | 11.5% (inactive)
26 | Cc1cc2ccccc2n1CCNC(=O)C(C)C | 4.98% (inactive)
27 | CC(=O)NCCn1c(C)cc2ccccc21 | -2.59% (inactive)
28 | O=C(OCc1ccccc1F)c1cc([N+](=O)[O-])ccc1N1CCOCC1 | 12.7% (inactive)
29 | CCC(=O)NC(c1ccc(C)cc1)c1cc([N+](=O)[O-])c2cccnc2c1O (configuration not stated) | 27.3% (inactive)
30 | CCCC(=O)NC(c1cccs1)c1cc(Cl)c2cccnc2c1O (configuration not stated) | -9.38% (inactive)
31 | CC(C)C(=O)NC(c1ccccc1)c1cc([N+](=O)[O-])c2cccnc2c1O (configuration not stated) | 3.43% (inactive)
32 | CC(=O)NC(c1ccc(C)cc1)c1cc([N+](=O)[O-])c2cccnc2c1O (configuration not stated) | 22% (inactive)
33 | CCCC(=O)NC(c1ccco1)c1cc([N+](=O)[O-])c2cccnc2c1O (configuration not stated) | 4.57% (inactive)
34 | CC(C)C(=O)NC(c1cccs1)c1cc([N+](=O)[O-])c2cccnc2c1O (configuration not stated) | 7.53% (inactive)
35 | Cc1ccc(NC(=O)c2cc(-c3ccccc3)n[nH]2)cc1 | -9.32% (inactive)
36 | COc1ccc(NC(=O)CSc2nnc(C(C)C)n2N)cc1 | 2.67% (inactive)
37 | O=C(Cn1c2c(c(=O)n3ncnc13)CCC2)N/N=C/c1ccc(Cl)cc1 | -0.52% (inactive)
38 | CCn1ncc(Br)c1C(=O)Nc1nccs1 | 8% (inactive)
39 | COC(=O)/C=C/c1ccc(OC(=O)c2ccncc2)cc1 | -0.93% (inactive)
40 | CC(=O)C1=C(c2ccccc2)OC(N)=C(C#N)C1c1ccccc1C (configuration not stated) | 7.47% (inactive)
41 | Cn1c(CC(=O)Nc2ccccc2F)nnc1SCC(=O)NC1CCCC1 | 4.61% (inactive)
42 | Cc1cccc(N=C2NC(=O)c3cc([N+](=O)[O-])ccc32)c1 | -0.91% (inactive)

Row | Compound | inhibition
43 | O=[N+]([O-])c1ccc2c(c1)C(=Nc1ccccc1)c1ccccc1-2 | 19.1% (inactive)
44 | COc1ccc(CCNCc2ccccc2F)cc1 | -20.5% (inactive)
45 | COc1ccc(CCNCc2ccccc2)cc1 | -9.83% (inactive)
46 | COc1ccc(C(=O)NCCC2=CCCCC2)cc1 | -1.2% (inactive)
47 | COc1ccc(CC(=O)NCCC2=CCCCC2)cc1 | 10.7% (inactive)
48 | CCN1C[C@@H]2[C@@H]3C(=O)N(Cc4ccccc4)C(=O)[C@@H]3[C@](CC)(C(=O)OC)N2C1=NC1CCCCC1 | -28.6% (inactive)
49 | Cc1ccc(NC(=O)C2CCN(S(=O)(=O)c3ccc4c(c3)C(C)(C)C(=O)N4C)CC2)c(C)c1 | 8.27% (inactive)
50 | CCCn1c(N)c(N(CCOC)C(=O)COC(=O)CSc2cc(C)c3ccccc3n2)c(=O)[nH]c1=O | -17.1% (inactive)
51 | COc1ccc(O)c(/C=C2/SC(=S)N(Cc3ccccc3)C2=O)c1 | 8.37% (inactive)
52 | Cc1cc(/C=C2\SC(=S)N(C)C2=O)c(C)n1-c1cccc(O)c1 | -1.47% (inactive)
53 | CN1C(=O)/C(=C\c2ccccc2OCc2ccccc2)SC1=S | 10.4% (inactive)
54 | Cc1cc(/C=C2\SC(=S)N(C)C2=O)c(C)n1-c1ccccc1O | 6.77% (inactive)
55 | CC(=O)c1c(C)[nH]c(C(=O)NC2=NCCS2)c1C | 7.87% (inactive)
56 | O=C(CN1C(=O)NC2(CCCCC2)C1=O)Nc1cc(C(F)(F)F)ccc1N1CCOCC1 | -9.76% (inactive)
57 | COc1ccccc1Oc1c(C)oc2c(CN(C)C)c(O)ccc2c1=O | 12.9% (inactive)
58 | COc1ccc(N/N=C(\C#N)C(=N)N2CCOCC2)cc1 | 0.407% (inactive)
59 | O=C(CCCC(=O)OCC(=O)NC1CCCC1)Nc1ccccn1 | -6.66% (inactive)
60 | CCOC(=O)CCCCC(=O)c1[nH]c(=O)[nH]c1CSCCO | 12.6% (inactive)
61 | CCCCSCc1[nH]c(=O)[nH]c1C(=O)CCCCC(=O)OCC | 1.07% (inactive)
62 | Cc1[nH]c(=O)[nH]c(=O)c1CSCC(=O)OCC(=O)Nc1ccccn1 | -14.1% (inactive)
